Measurements reported in the supplement of paper PMC8728848.
Only a selection was taken, and the strongest signals are over-represented in it overall.

System: Gal(b1-3)Gal(b1-4)GlcNAc
Experiment: glycan array binding signal (z-score within array); higher = stronger binding
Conditions: glycan notation: IUPAC condensed, linker removed
Procedure, shortened: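 Glycan array data were curated from 3228 arrays in the Consortium for Functional Glycomics database and kept only where the protein sequence was available. Glycan names were converted to IUPAC-condensed notation, and columns mapping to the same glycan were averaged. The binding signal is a within-array Z-score, averaged across arrays of the same protein sequence at different concentrations or buffers and across linkers. Negative Z-scores can be read as non-binding.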

In order of rising “glycan array binding signal (z-score)” value:
1. SiiE (Salmonella typhimurium), A0A0H3NVH0  -1.51
2. SpGH101 (Streptococcus pneumoniae), Q8DR60  -0.193
3. Actinohivin (Actinomycete K97)  -0.14
4. Wza (Escherichia coli), P0A930  3.02
